Shown are actives, neighbours in structure and some others; about 1.2% of the full set was active somewhere.
CR mimetic SO – yeast age-related superoxide inhibition as caloric restriction mimetic; S. cerevisiae aged cells, superoxide DHE fluorescence; stronger effect = lower value; actives 0.18% (n = 330,000); superoxide response (% of plate mean), % at 10 µM;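 active = superoxide response under a set limit, about three screen SD below normal, cut at about 65% in these data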;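 note: yeast aged for seven days with compound at 30 °C before DHE staining; 100% = average MFI of all compound-treated wells on the plate with controls excluded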
HDAC3 inh – inhibitors of human histone deacetylase 3; O15379; recombinant HDAC3, fluorogenic peptide/trypsin coupled, fluorescence; inhibition, % at 8.3 µM; actives 0.15% (n = 320,000); AID 2718; in the data active = inhibition above about 26%, passing the limit was not always enough
Target sequence (O15379 whole entry, looked up): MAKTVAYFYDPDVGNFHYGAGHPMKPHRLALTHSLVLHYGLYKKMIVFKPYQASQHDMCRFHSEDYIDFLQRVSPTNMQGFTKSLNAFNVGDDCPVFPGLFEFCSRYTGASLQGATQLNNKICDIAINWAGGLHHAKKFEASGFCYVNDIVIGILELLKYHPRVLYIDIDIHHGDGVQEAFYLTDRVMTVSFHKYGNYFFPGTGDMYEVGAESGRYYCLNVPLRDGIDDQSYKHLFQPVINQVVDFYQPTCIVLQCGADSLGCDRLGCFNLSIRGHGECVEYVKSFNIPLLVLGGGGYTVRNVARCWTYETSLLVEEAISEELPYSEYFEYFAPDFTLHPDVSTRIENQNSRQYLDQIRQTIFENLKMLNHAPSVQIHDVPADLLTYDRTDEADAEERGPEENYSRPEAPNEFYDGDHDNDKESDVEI
LANA-H2A inh – blocks KSHV LANA binding to histone H2A/H2B; Q9QR71; cell-free LANA-H2A/H2B peptide, fluorescence polarization; inhibition, % (no concentration beside the values); actives 0.6% (n = 320,000); AID 2629; in the data active = inhibition mostly above about 10%, no sharp cut-off; inactive = mostly below about 6.7%
HIF act – HIF pathway transcriptional activation | U2OS HRE-luciferase reporter, luminescence; normalized: DMSO 0%, desferrioxamine 100% | activation, % at 7.5 µM (by protocol) | actives 0.32% (n = 300,000);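 active = mean activation of at least 10% of the iron chelator positive control signal, with at least half of replicates also reaching 10%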
The depositor's hits bear a star.

How did COC(=O)c1cc(CNC(=O)c2cccc(Cl)c2Cl)ccc1OC do in these assays?
CR mimetic SO: 100.9; LANA-H2A inh: 4.0; HIF act: 0.2

Results for COc1cc(C(=O)Nc2sc(C)c(C)c2C(=O)O)cc(OC)c1OC ?
CR mimetic SO: 111.0; HDAC3 inh: 0.7; LANA-H2A inh: -5.9; HIF act: 165.0*

Results for CCOC(=O)c1c(CSc2ccccc2)n(C)c2ccc(O)c(CN3CCOCC3)c12 ?
CR mimetic SO: 109.7; HDAC3 inh: 6.3; LANA-H2A inh: 18.5*; HIF act: -0.6

How did O=C1CSCN1c1ccc(Cl)cc1 do in these assays?
CR mimetic SO: 101.0; HDAC3 inh: -5.0; LANA-H2A inh: 2.0; HIF act: 184.3*

How did NC1=NN=C(c2ccc3c(c2)OCCO3)CS1 do in these assays?
CR mimetic SO: 99.8; HDAC3 inh: 49.5*; LANA-H2A inh: 4.9; HIF act: -1.5

Results for C=CCn1c(COc2ccccc2F)nnc1SCC(=O)c1c[nH]c2ccccc12 ?
CR mimetic SO: 102.7; HDAC3 inh: 16.3; LANA-H2A inh: -3.3; HIF act: -0.3

What do the screens show for `Cc1cccc(NC(=S)NNC(=O)c2csc3c2CCC(C)C3)c1` (stereo unspecified)?
CR mimetic SO: 95.7; HIF act: 2.7

How did Cc1ccc(N2CCN(C(=O)c3ccccc3)CC2)c(C)c1 do in these assays?
CR mimetic SO: 80.6; HDAC3 inh: 4.0; LANA-H2A inh: 0.7; HIF act: -0.1

Results for Cc1ccccc1C(=O)NNC(=O)/C=C/c1ccccc1 ?
CR mimetic SO: 92.2; HDAC3 inh: -11.1; LANA-H2A inh: 2.7; HIF act: 0.0

Results for Cc1c(Cl)c(=O)oc2cc(OCC(=O)NCc3cccs3)ccc12 ?
CR mimetic SO: 82.8; HDAC3 inh: -8.8; LANA-H2A inh: 2.9; HIF act: -0.1

Results for Nc1cccc2c1C(=O)N(C(=O)c1cccc(S(=O)(=O)N3CCCC3)c1)C2=O ?
CR mimetic SO: 98.9; HDAC3 inh: 2.0; LANA-H2A inh: 5.3; HIF act: -0.2

How did CCOc1ccc2cc(C#N)c(SCC(=O)NC(C)CC)nc2c1 (stereo unspecified) do in these assays?
CR mimetic SO: 107.6; HDAC3 inh: -3.3; LANA-H2A inh: 33.8*; HIF act: 1.1

What do the screens show for `COc1ccc(Cl)cc1C(=O)N1CCN(c2ccccn2)CC1`?
CR mimetic SO: 86.5; HDAC3 inh: 1.0; LANA-H2A inh: 0.8; HIF act: 0.1

What do the screens show for `Cc1sc(N)nc1-c1ccc2c(c1)OCCO2`?
CR mimetic SO: 88.6; HDAC3 inh: 4.4; LANA-H2A inh: -1.6; HIF act: 0.1

Results for COc1ccc(C(=O)CSc2cc(C)[nH]c(=O)n2)cc1 ?
CR mimetic SO: 77.9; HDAC3 inh: 61.3*; LANA-H2A inh: -3.7; HIF act: 2.8

What do the screens show for `S=c1[nH]nc(COc2ccccc2)n1/N=C/C(Cl)=C/c1ccccc1`?
CR mimetic SO: 111.1; HDAC3 inh: 5.1; LANA-H2A inh: 1.6; HIF act: 0.7

Results for c1ccc2c(c1)Oc1ccccc1S2 ?
CR mimetic SO: 95.5; HDAC3 inh: -1.1; LANA-H2A inh: 41.6*

What do the screens show for `COc1ccc(NC(=O)CCCN2C(=O)C3CC=CCC3C2=O)cc1` (stereo unspecified)?
CR mimetic SO: 98.3; HDAC3 inh: -3.0; LANA-H2A inh: 0.9; HIF act: 0.4

What do the screens show for `O=C(CSc1ncnc2ccccc12)c1ccco1`?
CR mimetic SO: 91.2; HDAC3 inh: 40.3*; LANA-H2A inh: 1.4; HIF act: 4.6

How did CCOc1ccc(NC(=O)CN(C)C(=O)c2nc3nc(C)cc(C)n3n2)cc1OCC do in these assays?
CR mimetic SO: 177.3; HDAC3 inh: 6.5; LANA-H2A inh: 34.9*

Results for C=CCN1C(=O)/C(=C2\SC(N3CCOCC3)=NC2=O)c2cc(Br)ccc21 ?
CR mimetic SO: 99.6; HDAC3 inh: 0.5; LANA-H2A inh: 19.1*; HIF act: -0.6

How did CN(C)S(=O)(=O)N1CCN(c2ccccc2)CC1 do in these assays?
CR mimetic SO: 91.3; HDAC3 inh: -2.9; LANA-H2A inh: -7.2; HIF act: -0.2

Results for CCc1ccc(CN(C)C(=O)c2cc(COc3ccc(-n4cncn4)cc3)on2)cc1 ?
CR mimetic SO: 94.2; HDAC3 inh: 3.6; LANA-H2A inh: 0.6; HIF act: 0.9

How did CCc1c(C)nc2ncnn2c1NCCc1ccc(Cl)cc1 do in these assays?
CR mimetic SO: 94.6; HDAC3 inh: -1.4; LANA-H2A inh: 1.9; HIF act: -1.5

What do the screens show for `C/C=C/c1ccc(OCCCCN2CC(C)CC(C)C2)c(OC)c1` (stereo unspecified)?
CR mimetic SO: 94.5; HDAC3 inh: 1.4; LANA-H2A inh: 195.3*; HIF act: 0.1

How did CC(C)(C)OC(=O)C[C@@H]1C/C=C\C[C@H](CC(=O)N(CCO)Cc2ccccc2)C(=O)N[C@@H](Cc2c[nH]c3ccccc23)COC1=O do in these assays?
CR mimetic SO: 91.7; HDAC3 inh: 11.2; LANA-H2A inh: 3.2

What do the screens show for `O=C1CC(=C(c2ccccc2)c2ccccc2)C(=O)N1CCCN1CCN(c2cccc(Cl)c2)CC1`?
CR mimetic SO: 96.8; HDAC3 inh: 5.9; LANA-H2A inh: 0.0; HIF act: -0.3

How did CSc1nccc(Oc2cncc(Cl)c2)n1 do in these assays?
CR mimetic SO: 97.1; HDAC3 inh: 3.2; LANA-H2A inh: 11.1*; HIF act: 0.0

What do the screens show for `O=C(CN1C(=O)CNC1=O)Nc1cccc(C(F)(F)F)c1`?
CR mimetic SO: 83.7; HDAC3 inh: 3.7; LANA-H2A inh: 0.9; HIF act: 0.2

Results for CCOC(=O)N1CCN(S(=O)(=O)c2ccc(C(=O)Nc3nnc(C4CC4)o3)cc2)CC1 ?
CR mimetic SO: 95.6; HDAC3 inh: 2.5; LANA-H2A inh: -6.7; HIF act: -1.6

Results for CCCCCCn1c(=O)[nH]c2nc3cc(N)ccc3nc2c1=O ?
CR mimetic SO: 84.2; HDAC3 inh: 3.0; LANA-H2A inh: 41.6*; HIF act: 2.3

Results for COC(=O)c1ccc(C(=O)OC)c(NC(=O)COC(=O)C2CC2C)c1 (stereo unspecified) ?
CR mimetic SO: 105.9; HDAC3 inh: -6.7; LANA-H2A inh: 21.4*; HIF act: 0.1

What do the screens show for `CCc1ccc(NC(=O)CCn2nc(C)c(S(=O)(=O)N3CCCCC3)c2C)cc1`?
CR mimetic SO: 81.0; HDAC3 inh: 4.1; LANA-H2A inh: -2.7; HIF act: 0.0

How did COc1ccc(C(C)=O)cc1COC(=O)C1CC(=O)N(Cc2ccccc2)C1 (stereo unspecified) do in these assays?
CR mimetic SO: 82.5; HDAC3 inh: -5.3; LANA-H2A inh: 2.5; HIF act: -0.2

Results for COc1ccccc1-c1cc(C(F)(F)F)nc(S(=O)(=O)CCCC(=O)N2CCOCC2)n1 ?
CR mimetic SO: 89.3; HDAC3 inh: -8.6; LANA-H2A inh: -1.1; HIF act: 15.3*

How did COCCN(CCOC)S(=O)(=O)c1ccc(C(=O)Nc2nnc(C3CC3)o2)cc1 do in these assays?
CR mimetic SO: 81.3; HDAC3 inh: -1.8; LANA-H2A inh: active; HIF act: -0.7

How did CCN(CCn1cccn1)Cc1nc(-c2ccc(OC)cc2)no1 do in these assays?
CR mimetic SO: 92.4; HDAC3 inh: -10.1; LANA-H2A inh: active; HIF act: 0.8
